Results on 12 compounds are retold here after PubChem BioAssay (NCATS).

Inconclusive results are not listed. A call without a number means that no potency is given here. Activity calls are given as the source filed them. Calls follow the shape of the dose curve; as a rule, active = well fitted curve in the direction sought with a large enough effect; inconclusive = small, poorly fitted or top-dose-only effect, or another doubt; inactive = no such curve, though single readings can be large; an effect the other way counts as inactive or inconclusive.

A short description of test [1]: Primary qHTS for inhibitors of nuclear receptor binding SET domain protein 2 (NSD2) in an isogenic RCH-ACV NSD2 p.E1099K mutant (9B) (AID 1645876). The conditions noted are these: RCH-ACV NSD2 E1099K (9B) viability, CellTiter-Glo, 72 h; series mostly up to 44.9 µM. For orientation: Quantitative high-throughput screening tests each substance at several concentrations.

Test [2] can be described thus: Primary qHTS for inhibitors of nuclear receptor binding SET domain protein 2 (NSD2) in an RCH-ACV wild type WT cells (2C) (AID 1645877). To be noted: RCH-ACV (leukaemia line) NSD2 WT (2C) viability, CellTiter-Glo, 72 h; series mostly up to 44.9 µM.
Also: nearly all actives have a fitted effect of over 70% in size.

On to `CC[C@H](C)/C=C(C)/C=C/C(=O)Cc1cc(O)c(C)c(O)c1C=O`, for which the Potency entry in test [1] and in test [2] was “inactive” throughout.

For `CC1(C)NC2N(C1=O)c1ccccc1C2(O)CC(C(=O)O)n1cnc2ccccc2c1=O` (centres undefined), the Potency result in test [1] and in test [2] was “inactive” in each case. `CC/C=C\C[C@H]1C(=O)C=C[C@@H]1CCCCCCCC(=O)O`: in test [1], the Potency result was “inactive”.

In the case of `O=C(OCC12OC1C=CC(OC(=O)c1ccccc1)C2O)c1ccccc1` (centres undefined), the Potency result in test [1] was “inactive”. Consider `O=C(c1ccc(NS(=O)(=O)c2cccc3cccnc23)cc1)N1CCN(CC2CC2)CC1`, for which the Potency result in test [1] and in test [2] was “inactive” in each case. For `O=C(O)c1cc(O)c2cccc(O)c2c1O[C@@H]1O[C@H](CO)[C@@H](O)[C@H](O)[C@H]1O`, the Potency result in test [1] was “inactive”. In the case of `CC1CCC2C(C)(C)C(O)CCC2(C)C12Cc1c(O)cc3c(c1O2)CN(C(CCC(N)=O)C(=O)O)C3=O` (centres undefined), the Potency entry in test [1] and in test [2] was “inactive” each time.

As for `CC(C)C1=CC2=CCC3[C@](C)(CCC[C@@]3(C)C(=O)O)C2CC1=O` (some centres undefined), the Potency result in test [1] and in test [2] was “inactive” throughout. `CC(C)=CCC/C(C)=C/CC/C(C)=C/CC[C@]1(C)CCc2cc(O)cc(C)c2O1`: the Potency result in test [1] and in test [2] was “inactive” throughout. With `CC(=O)OC[C@]1(O)[C@H]2[C@H](OC(=O)CC(C)C)OC=C(CO[C@@H]3O[C@H](CO)[C@@H](O)[C@H](O)[C@H]3O)[C@H]2C[C@@H]1O`, in test [1], the Potency result is “inactive”.

Take `CC1=CC2(O)/C=C/C(C)(O)CC(O)/C=C/C(=O)OC23C(=O)NC(CC(C)C)C3C1C` (centres undefined): the Potency entry in test [1] was “inactive”. Take `C[C@@H]1O[C@@H](O[C@H]2[C@H](O[C@H]3[C@H](O[C@H]4CC[C@@]5(CO)C(CC[C@]6(C)C5CC=C5C7CC(C)(C)C[C@@H](O)[C@]7(C)CC[C@]56C)C4(C)C)O[C@H](C(=O)O)[C@@H](O)[C@@H]3O)OC[C@@H](O)[C@@H]2O)[C@H](O)[C@H](O)[C@H]1O` (some centres undefined): the activity change, negative = viability loss in test [1] was -1.45% [at 9.23 µM] (inactive). In test [2], the activity change, negative = cell killing was -8.5% [at 9.23 µM] (inactive).
